mHtt clearance = mutant huntingtin protein clearance; inhibition, % at 1.5 µM; HeLa Exon1htt(103Q)mCFP, aggregate imaging; zero = plate's median compound well; hit rate 0.42% among 47,000;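 active = inhibition of aggregate fluorescence above about 70%, also judged a hit by eye on the cell image, limit read from the data, passing the limit was not always enough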;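 note: cells exposed to compound for three days before fixation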
NADH coupling = blocks coupling enzymes of NAD/NADH assays; IC50, µM (doses to about 10 µM), without a hit: top-dose inhibition; hit rate 0.02% among 65,000; AID 774; coupled PK/LDH NADH assays, four targets;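 active = single-dose screening hits from any of four coupled enzyme assays that gave an IC50 when retested across doses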;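 note: the DPM-DC format reads NADH fluorescence rather than 340 nm absorbance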
M1 agonist = M1 muscarinic receptor agonism | CHO-M1 cells, Fluo-4 calcium fluorescence, agonist mode; hits give high values | B-score at 10 µM | hit rate 3% among 64,000 | AID 626;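 active = fluorescence rise, raw or as B-score row- and column-corrected plate score, outside the 99.7% band of its plate's samples, either direction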
M1 antagonist = blocks the rat M1 muscarinic receptor response to acetylcholine; CHO-M1 cells, Fluo-4 calcium, ACh EC80 antagonist mode; hits give low values; AID 628; hit rate 3.4% among 64,000; B-score at 10 µM;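 active = calcium fluorescence response, raw or row-and-column corrected B-score, differing from the plate sample mean either way at a set confidence level, mostly lower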
Target sequence (P08482 whole entry, looked up): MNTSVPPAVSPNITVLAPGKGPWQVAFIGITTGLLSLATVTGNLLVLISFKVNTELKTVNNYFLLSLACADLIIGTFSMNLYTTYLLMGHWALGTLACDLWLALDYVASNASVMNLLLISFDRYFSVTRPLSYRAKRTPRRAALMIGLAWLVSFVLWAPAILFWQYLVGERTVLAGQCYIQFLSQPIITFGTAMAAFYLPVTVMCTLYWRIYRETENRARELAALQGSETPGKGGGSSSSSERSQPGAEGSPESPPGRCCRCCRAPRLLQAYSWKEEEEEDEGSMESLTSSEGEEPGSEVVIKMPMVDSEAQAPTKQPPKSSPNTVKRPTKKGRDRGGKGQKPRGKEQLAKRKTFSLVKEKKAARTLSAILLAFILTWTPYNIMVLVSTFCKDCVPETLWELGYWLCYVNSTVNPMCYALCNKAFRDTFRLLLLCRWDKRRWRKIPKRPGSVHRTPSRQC
Autofluor 339 = intrinsic fluorescence of library compounds, ex339/em460 – biochemical, MLSMR library, data from DPM-DC assay, artefact control, profiling panel. compound autofluorescence, ex339/em460 nm, NADH buffer; hits give high values; 1 = no-compound wells, NADH background. fluorescence fold increase at 10 µM. hit rate 5.5% among 65,000. AID 709;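 active = at 10 µM, mean starting fluorescence two-fold or more over control wells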;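 note: signal is the first read of a kinetic run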
Abs 340nm = compounds absorbing at 340 nm; compound absorbance at 340 nm, fold over control; fold change at 10 µM; 65,000 tested, under 10 active; AID 708;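 active = at 10 µM dose, initial 340 nm absorbance at least 2 fold that of control wells; inactive = change under 2 fold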;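 note: initial absorbance extrapolated from kinetic A340 decline of NADH oxidation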
An asterisk follows results filed as active; ? = inconclusive; . = no result given. A selection: hits, their analogues and other compounds. The true share with any hit is near 9.3%.

SMILES | mHtt clearance | NADH coupling | M1 agonist | M1 antagonist | Autofluor 339 | Abs 340nm
CN(C(=O)c1ccccn1)c1nnc(-c2ccncc2)s1 | . | 4.0% | 1.02 | 1.44 | 2.26* | 0.98
Nc1cc(N)nc(SCC(=O)Nc2ccccc2)n1 | 20.6 | . | . | . | . | .
CC(C)Oc1ccc2c3c(c(=O)oc2c1)CCC3 | -71.9 | 2.0% | -0.0646 | -0.369 | 2.11* | 1.09
Cc1ccc(-c2nc(C#N)c(NCCN3CCCCC3)o2)cc1 | -3.9 | 5.0% | . | . | 2.09* | 1.1
Cc1ccc2cc3cc(C(=O)NCc4ccco4)oc3nc2c1 | . | 8.0% | 0.326 | 0.544 | 4.58* | 1.17
COc1ccccc1Cn1c(-c2ccco2)nc2nc3ccccc3nc21 | . | 4.0% | 0.00887 | 0.0111 | 1.74 | 1.04
CC(C)CC(=O)Nc1ccc2oc(-c3cccnc3)nc2c1 | -44.7 | 4.0% | -0.0332 | 1.38 | 2.22* | 1.07
CCOC(=O)c1c(C)n(C)c2ccc(OCC(O)Cn3c(C)nc4ccccc43)cc12 (configuration not stated) | 23.6 | 4.0% | 2.15* | -1.37 | 0.99 | 0.99
Cn1c(Cl)nc2ccccc21 | . | 2.0% | 0.201 | -0.107 | 1.01 | 0.99
O=C(Nc1ccc(-c2nc3ccccc3o2)cc1)c1cccnc1 | 26.3 | . | . | . | . | .
COc1ccc2c(C)c(C(=O)NCC(C)O)oc2c1OC (configuration not stated) | . | 10.0% | 0.371 | -0.0366 | 2.29* | 1.06
CCn1ncc(C2=NOC(C(=O)Nc3cccc(C(C)=O)c3)C2)c1C (configuration not stated) | . | 3.0% | 0.516 | -0.694 | 1.11 | 1
CCC(=O)N1CCN(c2nc(-c3ccccc3)c3c(c2C#N)CCCC3)CC1 | . | 2.0% | 0.218 | -0.386 | 2.08* | 1.02
N#Cc1nc(-c2cccs2)oc1NCCCN1CCOCC1 | -0.5 | 5.0% | -0.175 | 0.352 | 2.26* | 1.11
CC(=O)Nc1ccc2c(c1)nc(CCN1CCN(C)CC1)n2C | -10.0 | 2.0% | -0.209 | 0.00648 | 1.07 | 1.01
O=c1c2ccccc2nc(-c2ccco2)n1Cc1ccccc1 | 55.5 | 1.0% | -0.202 | 0.361 | 1.06 | 1.09
N#Cc1nc(-c2ccc(Cl)cc2)oc1NCCc1ccccn1 | -114.6 | 2.0% | 0.296 | -0.0291 | 2.41* | 1.01
CCOC(=O)N1CCN(C(=O)c2ccc(NC(=O)c3ccc(C)cc3)cc2)CC1 | . | 3.0% | 0 | -0.168 | 1.07 | 1.01
COc1ccc(CC(NC(C)=O)C(=O)NC2CCN(c3nc(C)cc(C)c3C#N)CC2)c(OC)c1 (configuration not stated) | . | 3.0% | -2.06 | 0.903 | 2.01* | 1.02
N#Cc1nc(-c2cccc3ccccc23)oc1NCCN1CCOCC1 | -10.9 | 14.0% | 0.944 | 0.136 | 3.63* | 1.07
Cc1cc(C)n(-c2cc(-c3ccccc3)nc(C)n2)n1 | -54.0 | 5.0% | 1.75 | 0.168 | 1.07 | 1.04
CC1CCN(CCC(=O)N2CCCc3c2c(=O)oc2ccc(O)cc32)CC1 | . | 4.0% | -0.306 | -2.11 | 1.17 | 1.09
COCCCn1c(-c2ccc(OC)cc2)nc2nc3ccccc3nc21 | . | 2.0% | -0.281 | -0.674 | 3.99* | 1.05
O=C(CCC1CCCC1)c1c(O)c2ccccc2oc1=O | . | 3.0% | 8.17* | -2.08* | 1.04 | 1.05
c1ccc2c(c1)[nH]c1c(N3CCOCC3)ncnc12 | -49.3 | 5.0% | 0.829 | -1.02 | 1.68 | 1.1
SMILES | mHtt clearance | NADH coupling | M1 agonist | M1 antagonist | Autofluor 339 | Abs 340nm
Cc1ccc(Cc2nnc3n(-c4ccccc4)nc(C(=O)c4ccccc4)n3c2=O)cc1 | 1.8 | . | . | . | . | .
COc1ccc(CSc2nnc3n(C)c(=O)c4c5c(sc4n23)CCCC5)cc1 | . | 3.0% | -0.561 | -1.25 | 1.08 | 0.98
COc1ccc(OC)c2c1CCC2=O | -22.3 | 4.0% | -0.996 | 0.446 | 2.31* | 1.03
COc1cc(-c2c(C#N)c(N)nc3c2CCCC3)ccc1O | . | 4.0% | 0.957 | 0.797 | 1.12 | 1.04
O=C(COC(=O)c1ccccc1NC(=O)c1ccco1)NCCC1=CCCCC1 | . | 12.0% | -1.5 | 1.49 | 2.03* | 1.07
Cc1ccc(-c2c(C#N)c(N)nc3c2CCCCC3)cc1 | -6.5 | . | . | . | . | .
COCCNC(=O)c1cc2c(-c3ccc(Cl)cc3)nn(C)c2s1 | -1.5 | 4.0% | -0.0769 | 0.0791 | 2.16* | 1.06
O=C1NC(c2cccs2)Nc2ccccc21 (configuration not stated) | . | 1.0% | -0.533 | 0.318 | 2.51* | 1.01
O=C(CCN1CCCCCC1)c1ccccc1 | 38.6 | . | . | . | . | .
COc1ccc(-n2c(N)c(C(=O)NCC3CCCO3)c3nc4ccccc4nc32)c(OC)c1 (configuration not stated) | 7.7 | 8.0% | 0.935 | -0.327 | 3.9* | 1
CCOc1ccc(OCC)c(-c2c(=O)n(OCc3ccc(C(C)(C)C)cc3)c3ccccc3[n+]2[O-])c1 | -8.3 | . | . | . | . | .
COC(=O)CSc1nnc([C@H](CC(C)C)NC(=O)OC(C)(C)C)o1 | . | 6.0% | 0.0594 | -0.306 | 1.06 | 1.02
O=S1(=O)c2cccc3cccc(c23)N1Cc1ccc(-c2nnco2)cc1 | -14.3 | 12.0% | 0.225 | -0.117 | 2.84* | 1.01
Cc1cccc2cc3c(NC(=O)c4ccccn4)nn(C)c3nc12 | . | 7.0% | 0.0342 | -0.169 | 2.09* | 1.01
Cc1ccc2c(c1)N(CC(=O)NC1CCCCC1C)C(=O)CO2 (configuration not stated) | ? | 5.0% | -1.3 | -0.495 | 1.1 | 0.98
CCOC(=O)N1CCN(S(=O)(=O)c2ccc(C)cc2)C1c1ccc(OC)cc1 (configuration not stated) | . | 3.0% | 1.62 | 0.752 | 1.07 | 1.03
CCCCCCN=CC1=C(O)C(C(=O)OC)C(C)(C)CC1=O (configuration not stated) | 11.5 | 2.0% | -0.76 | 0.521 | 1.05 | 1.02
O=C(OCCN(C1=NS(=O)(=O)c2ccccc21)c1ccc(Cl)cc1)c1ccco1 | -25.2 | 6.0% | 0.486 | -0.451 | 1.1 | 1.03
CCOc1cccc(OCCCNCCCOC)c1 | 40.0 | 13.0% | 0.41 | -0.0398 | 1.08 | 1.06
CCCCC(=O)NCCc1cc2c(OC)ccc(OC)c2[nH]c1=O | . | 7.0% | -0.644 | 0.0709 | 1.15 | 1.04
CC(C)N(O)C(=O)NC(C)(C)C | -134.2 | 2.0% | 0.122 | 0.427 | 1.04 | 0.99
CN1CCN(Cc2c(O)ccc3c(-c4ccccc4)cc(=O)oc23)CC1 | 7.5 | 2.0% | -0.0621 | -1.53 | 1.36 | 1.07
COCCCNC(=O)c1cc2c(-c3ccc(Cl)cc3)nn(C)c2s1 | 7.8 | 1.0% | -0.134 | 0.974 | 2.16* | 1.15
CCOC(=O)CCC(=O)N1CCNC(=O)C1 | . | . | 0.716 | 2.22* | . | .
CCOc1ccc(-n2nc3ccc(NC(=O)c4ccc5c(c4)OCCO5)cc3n2)cc1 | 44.7 | . | . | . | . | .
CN(C)c1oc(-c2ccc(OCc3ccc(Cl)cc3)cc2)nc1C#N | . | 6.0% | 0.485 | 0.0133 | 3.29* | 1.06
O=c1c2ccccc2nc(SCc2nc(-c3ccccc3)no2)n1-c1ccc(F)cc1 | . | 2.0% | -1.84 | -0.424 | 1.03 | 0.99
O=C1Nc2ccc(S(=O)(=O)NCc3ccccn3)c3cccc1c23 | . | 4.0% | 0 | 0.0242 | 3.81* | 1.11
Cc1oc2c(c1C(=O)Nc1ccc(C(=O)O)cc1)CCCC2 | 29.0 | . | . | . | . | .

Screens (PubChem)
